Dicer inh: human Dicer pre-microRNA cleavage inhibition; cat-ELCCA pre-miR-21 Dicer processing, chemiluminescence; active compounds read high; z-score at 25 µM; 47,000 tested, 6% active; AID 1347074; in the data active = z-score above about 3, passing the limit was not always enough;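 note: plate controls were vehicle for no effect and no enzyme for full effect; higher signal means more uncleaved substrate so more Dicer inhibition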
Numbers without * were called inactive. Many of the other results were omitted from the sample, so hits are more common in it than they were.

SMILES	Dicer inh
Cc1cc(F)ccc1S(=O)(=O)N(C(=O)c1cccnc1)c1ccc2oc(=O)sc2c1	4.8*
O=C1CNC(=S)N1Cc1ccc(Cl)cc1	-0.06
c1ccc2sc(NC3=NCN(Cc4ccc5c(c4)OCO5)CN3)nc2c1	2.8
Cc1ccc(/C=N/NC(=O)Cn2nc3n(c2=O)-c2ccccc2SC3)o1	1.3
Cc1cccc(NC(C(=O)O)c2ccccc2)c1 (centres undefined)	5.4*
Cc1onc(-c2ccccc2Cl)c1NC(=O)O/N=C(\N)c1ccc(Cl)cc1	0.89
COc1ccc(C(=O)/C(C#N)=C/c2cc(C#Cc3ccccc3)cs2)cc1	-0.72
COc1ccc(C2NC(=O)c3c(sc4c3CCCC4)N2)cc1 (centres undefined)	-1.2
Cc1ccc(-c2nc3ccc(N)cc3[nH]2)cc1	3.1*
O=S(=O)(N/N=C/c1ccc(Cl)cc1)c1ccc(-c2ccccn2)s1	0.22
CCCCCc1ccc(NC(=O)Nc2c(Cl)cc(Cl)cc2Cl)cc1	-1.4
Cc1csc(Nc2cccc3ccccc23)n1	3.3*
COc1ccc(/C(O)=C2\C(=O)C(=O)N(c3nnc(C)s3)C2c2ccc(F)cc2)cc1 (centres undefined)	0.32
CC(=O)Nc1ccc(-n2sc3c(c2=S)-c2cccc(C)c2NC3(C)C)cc1	7.9
Cc1c(-c2ccnn2S(C)(=O)=O)sc2ccccc12	0.93
Cc1cc(Oc2ccc(=O)n(C)n2)nc(SCC(N)=O)n1	0.67
COc1cccc(OC)c1COC(=O)Nc1c(-c2ccccc2Cl)noc1C	-1.5
Cc1ccccc1/C=N/N=C/c1ccccc1C	1.2
COc1ccccc1NC(=O)Nc1nnc(COc2ccccc2F)s1	4.8*
CCOC(=O)CCCSc1nc(N)c2c3c(sc2n1)CCCC3	3.1*
N/C(Cc1cccc2ccccc12)=N\OC(=O)Nc1ccc(Cl)cc1	1.4
COc1ccc(C2CC(C(F)(F)F)n3ncc(C(=O)NCC4CCCO4)c3N2)cc1OC (centres undefined)	-0.63
Cc1ccc(/C(C#N)=C2C=C/C(=N\O)C(Cl)=C\2)cc1	2.6
CCCN1C(=O)C(O)(CC(=O)c2ccc(C)s2)c2ccccc21 (centres undefined)	-0.54
CC(C)CNC1CC(=O)N(c2ccc(C(C)C)cc2)C1=O (centres undefined)	-0.87
SMILES	Dicer inh
COC(=O)Nc1cc(C)n(-c2ccccc2)n1	0.02
Cc1nc(C)c(-c2csc(Nc3ccc(O)cc3C)n2)s1	1.1
NC(=O)Cc1ccccc1Br	0.86
Cc1ccc(S(=O)(=O)n2nc(-c3ccc(Cl)cc3)nc2NCc2ccco2)cc1	3.4*
CCCc1c(O)ccc2c(=O)cc(C(=O)O)oc12	-0.13
CSc1ccc(CN2CCN(CC3CC=CCC3)CC2)cc1 (centres undefined)	1.2
Cc1ccc(S(=O)(=O)Nc2n[nH]c(-c3ccc(C(C)(C)C)cc3)c2Br)cc1	-6
Nc1ccc(-c2nc3ccc(-c4nc5ccccc5o4)cc3[nH]2)cc1	6.5*
O=C(c1nn2c(c1Cl)NC(c1ccco1)CC2C(F)(F)F)N1CCCC1 (centres undefined)	2.4
Cc1cccc(Cl)c1NC(=S)NN	1.1
OCC(O)Cn1c(SCCOc2ccc(Cl)cc2)nc2ccccc21 (centres undefined)	1.6
CCOC(=O)C(C)Oc1ccc2c(C)cc(=O)oc2c1 (centres undefined)	1.3
COc1ccccc1N1CCN(Cc2ccc3ccccc3c2)CC1	1.9
O=C(O)c1cccc2cccc(C(=O)O)c12	3.9*
CC(=O)c1sc(-c2c(Cl)cc(C(F)(F)F)cc2Cl)nc1C	-2.3
CCn1nc(C)cc1-c1n[nH]c(=S)o1	0.96
COc1ccccc1/C=C/c1ccccc1OC	1.4
O=C1C2ON(c3ccccc3)C(c3ccc(F)cc3)C2C(=O)N1Cc1ccccc1 (centres undefined)	0.11
COc1ccc(Oc2ccc(C(F)(F)F)cc2NC(=O)c2nn(-c3ccccc3)nc2C)cc1	0.67
COC(=O)C(Cc1ccc(Cl)cc1Cl)Sc1ccc(Cl)cc1 (centres undefined)	0.75
CCCc1nnc(N2C(=O)c3oc4ccc(F)cc4c(=O)c3C2c2ccc(O)c(OCC)c2)s1 (centres undefined)	-0.13
CC(=O)Oc1cccc(N2Cc3ccccc3C2=O)c1	-0.54
Cc1cc(C)nc(-n2[nH]c(C)c(Cc3ccc(C(C)(C)C)cc3)c2=O)n1	-1.6
O=C1c2cccc3c(N4CCCC4)ccc(c23)C(=O)N1c1ccccc1	2
COC(=O)CCCCCCCC(=O)Nc1cc(C)on1	-0.52
SMILES	Dicer inh
C=CCn1c(N)cc(=O)nc1SCC(=O)Nc1ccccc1	0.4
Clc1ccc(C2=Nn3c(nnc3-c3cccnc3)SC2)cc1	-0.73
FC(F)(F)c1cnc(N2CCN(Cc3c[nH]c4ccccc34)CC2)c(Cl)c1	-1.6
O=C(COC(=O)c1ccc(C(O)c2ccccc2)cc1)c1ccccc1 (centres undefined)	4*
COc1ccc(/C=C/C(=O)N2CCN(c3ccccc3OC)CC2)cc1OC1CCCC1	-0.32
CC(C(=O)NNC(=O)NC(C)(C)C)n1nnc(-c2cc(C(F)(F)F)cc(C(F)(F)F)c2)n1 (centres undefined)	1.4
C/C(Nc1ccccc1F)=C1/CCOC1=O	0.1
O=C1Nc2ccc(Cl)cc2C(c2ccccc2)=Nc2ccccc21	-1.2
CC(=O)Nc1scc(C)c1-c1nc2ccccc2s1	-0.01
CC(C)(C)OC(=O)NC(Cc1ccccc1)C(=O)NCc1ccccc1 (centres undefined)	4.6*
C=CCOC(=O)Oc1ccc2c(=O)c(Oc3cc(C)ccc3C)coc2c1	1.3
Cn1c2ccccc2c2nnc(SCCCn3c(=O)[nH]c4ccccc43)nc21	2.5
CCOC(=O)c1c(NC(=O)CC)sc2c1CC(C)(C)OC2	1
COc1ccc(N2C(=O)C3CC=CC(C)C3C2=O)cc1 (centres undefined)	5.5*
COc1ccc(C2Oc3c(OC)cccc3C3CC(c4cc(OC)ccc4O)=NN32)c(OC)c1 (centres undefined)	2.8
O=C(NC(=S)NCc1ccncc1)c1ccccc1	3.4*
Cc1ccc(C2Nn3c(C)nnc3SC2C(=O)Nc2ccc(Br)cc2)cc1 (centres undefined)	1.1
O=C1C2CCCCC2C(=O)N1c1cccc(O)c1 (centres undefined)	0.83
CC(C)(C)C(=O)Cn1nnc(-c2cc(C(F)(F)F)cc(C(F)(F)F)c2)n1	11
CC(O)CNC(=O)C(=O)NCC1CCCO1 (centres undefined)	1.2
CCN(CC)CCn1c(NCc2cc(OC)ccc2OC)nc2ccccc21	2.5
CCOc1ccc(C(c2c[nH]c3ccccc23)c2c[nH]c3ccccc23)cc1	3.4*
CC(C)N1C(=O)C2ON(c3ccc(Cl)cc3)C(c3ccc(N(C)C)cc3)C2C1=O (centres undefined)	1
Cn1c(=O)c2c(-c3ccccc3)n(CCCO)cc2n(C)c1=O	5.8*
CCOC(=O)c1c(NC(=S)NCc2ccccc2)sc2c1CCN(C(=O)OCC)C2	3.7*
CCOC(=O)c1c(C)n(C)c2ccc(O)cc12	1.5
COc1cc(/C=C/c2cc(C(F)(F)F)[nH]c(=O)n2)ccc1O	-0.13
CCOC(=O)c1sc(SC)c2c1CC/C(=C\N(C)C)C2=O	-7
CCOC(=O)c1sc(CS(=O)(=O)c2ccccn2)nc1C	0.92

High-throughput results: PubChem BioAssay, Center for Chemical Genomics, University of Michigan
